Experimental data from PubChem BioAssay AID463173 (ICCB-Longwood Screening Facility, Harvard Medical School, 2010).
Out of some 52,000 compounds screened, about 4,300 (8.3%) were called active. The sample holds actives, similar compounds and a random draw of the others, so the mix is not that of the screen. A number with no mark means an inactive call. Cut-off read from the data, not from the text of the source: active = survival mostly below about 52% (no sharp cut-off); inactive = mostly above about 56%.

system: DeltatarO mutant; experiment: growth inhibition of S. aureus wild type versus tarO mutant, primary screen, teichoic acid synthesis inhibitors, RN4220, OD600 (AID 463173); conditions: OD600, 18 h, stronger effect = lower value, screened at 18.75 µg/mL (by protocol)

Row | Structure (SMILES) | survival
1 | COC(=O)Cn1c(O)c(N=NC(=O)C2COc3ccccc3O2)c2ccccc21 (configuration not stated) | 69%
2 | CCCCCNC(=O)c1ccc2c(c1)nc(C)n2-c1cccc(C)c1 | 0% (active)
3 | COc1ccccc1-c1cc2nc(C)c(CCC(=O)Nc3cc(C)ccc3C)c(C)n2n1 | 60%
4 | CCCSc1nnc2c(n1)OC(c1sccc1C)Nc1ccccc1-2 (configuration not stated) | 79%
5 | O=C(CCCn1c(=O)c2cccn2c2ccccc21)NCCc1ccc(Cl)cc1 | 32% (active)
6 | CC(C)OCCCn1c(=O)c2ccccc2n2c(-c3ccccc3)nnc12 | 105%
7 | Cc1ccc(C)c(NC(=O)CN(CCc2ccccc2)S(=O)(=O)c2ccccc2)c1 | 46% (active)
8 | Cn1c(=O)c2c(-c3ccccc3)n3c(c2n(C)c1=O)C(c1ccc([N+](=O)[O-])cc1)Nc1ccccc1-3 (configuration not stated) | 34% (active)
9 | COc1ccc(S(=O)(=O)CCc2nc3ccccc3n2CC(=O)O)cc1 | 113%
10 | CN(Cc1ccccc1)c1nc2c(S(=O)(=O)c3cccc(Cl)c3)nnn2c2ccsc12 | 36% (active)
11 | COc1cc(C(CC(=O)Nc2cc(C)ccn2)N2Cc3ccccc3C2=O)cc(OC)c1OC (configuration not stated) | 76%
12 | Cc1ccc(NC(=O)CSc2nc(C)c(Cc3ccccc3)c(=O)[nH]2)cc1 | 48%
13 | O=C(CCn1cnc2onc(-c3ccc(F)cc3)c2c1=O)N1CCN(c2ccccc2)CC1 | 60%
14 | Cc1ccccc1OCCSc1nnc(-c2cccs2)o1 | 106%
15 | O=C(CSc1nc2ccccc2nc1Cc1ccc(Cl)cc1)N1CCN(c2ccccc2F)CC1 | 71%
16 | Clc1ccc(-c2csc(=Nc3ccccc3)n2Cc2ccc3c(c2)OCO3)cc1 | 95%
17 | Cc1ccccc1C(=O)Nc1nc2c(s1)CC(C(C)(C)C)CC2 (configuration not stated) | 115%
18 | CCc1ccc(OCCSc2nc3ccccc3n2CC(=O)N2CCCCC2)cc1 | 40% (active)
19 | CCOc1ccc(Cn2c(-c3ccc(OCC)c(OC)c3)nc3ccccc32)cc1OC | 79%
20 | CCOC(=O)c1cc2c(=O)n3ccccc3nc2n(CCCOC)c1=NC(=O)c1cc2ccccc2o1 | 65%
21 | O=C(NCc1ccccc1)c1ccc2oc(=O)n(Cc3ccccc3)c2c1 | 72%
22 | CCc1ccc(S(=O)(=O)N(C(C)=O)c2ccc3oc4c(c3c2)CCCC4)cc1 | 146%

Row | Structure (SMILES) | survival
23 | COc1ccc(CNC(=O)C2CCCN(S(=O)(=O)c3ccc4c(ccn4C)c3)C2)c(OC)c1 (configuration not stated) | 25% (active)
24 | COCCn1c(SCC(=O)Nc2ccc(F)c(Cl)c2)nc2c(oc3ccccc32)c1=O | 44% (active)
25 | CCc1ccccc1NC(=O)Nc1ccc2snnc2c1 | 41% (active)
26 | CC(=O)N1CCCc2cc(S(=O)(=O)N3CCCC(C(=O)Nc4ccc(C)cc4C)C3)ccc21 (configuration not stated) | 71%
27 | Cc1cc(=O)[nH]c2nnc(SCC(=O)Nc3ccc(OC(F)(F)F)cc3)n12 | 74%
28 | Cc1nc(C)c(-c2ccc(SCC(=O)Nc3ccc(Cl)c(Cl)c3)nn2)s1 | 46% (active)
29 | Cc1cccc(OCCSc2nc3ccccc3n2CC(=O)N2CCOCC2)c1C | 50%
30 | Cc1ccc(Cn2c(=N)n(CC(=O)c3ccccc3)c3ccccc32)cc1 | 65%
31 | CCc1cccc(CC)c1NC(=O)c1c(C)oc2ccc(O)c(CN3CCOCC3)c12 | 90%
32 | COc1cc(NS(=O)(=O)c2ccc3c(c2)CCCN3C(C)=O)cc(OC)c1OC | 89%
33 | Cc1ccc2oc(-c3ccc(C)c(NC(=O)/C=C/c4ccc(Cl)cc4)c3)nc2c1 | 90%
34 | COc1ccc(NC(=O)CCn2c(-c3ccc(F)cc3)cc(C(C)=O)c2C)c(OC)c1 | 124%
35 | CCOc1cc2sc(N3CCC(C(=O)Nc4ccc(C)cc4C)CC3)nc2cc1Br | 71%
36 | COc1ccc(S(=O)(=O)Nc2cc(-c3cn4ccc(C)cc4n3)ccc2C)cc1OC | 62%
37 | CCc1cccc(NC(=O)c2cnc(SC)nc2-c2ccccc2)c1 | 84%
38 | CCN(CC)c1nc(OCC(F)(F)F)nc(N(c2ccccc2)c2ccccc2)n1 | 76%
39 | O=C(CSc1nc2c([nH]c3ccccc32)c(=O)n1-c1cccc(C(F)(F)F)c1)N1CCCC1 | 71%
40 | CCOC(=O)c1ccc(Nc2cc(-c3ccccc3)nc(C)n2)cc1 | 50%
41 | COC(=O)c1ccc2c(=O)n(CCCCCC(=O)N3CCN(c4ccc(Cl)cc4)CC3)c(=O)[nH]c2c1 | 116%
42 | COCCCN1C(=O)c2ccccc2CC1(C)C(=O)NC1CCCCC1 (configuration not stated) | 97%
43 | CCCN(C(=O)c1cc2c(=O)n(CC)c3ccccc3c2s1)c1ccccc1F | 64%
44 | CCOc1ccccc1NC(=O)CN(CCc1ccccc1)S(=O)(=O)c1ccc(C)cc1 | 106%

Row | Structure (SMILES) | survival
45 | Cc1c(NC(=O)c2cccs2)cccc1-c1nc2cc(Cl)ccc2o1 | 42%
46 | CCNC(=O)c1c(NC(=O)COc2ccc(F)cc2)sc2c1CCCC2 | 59%
47 | CCCCN(CC)C(=O)CSc1nc2n[nH]c(C)c2c(=N)n1-c1cccc(OC)c1 | 109%
48 | Cc1c(CCC(=O)NCCc2ccccc2F)c(=O)oc2cc(O)ccc12 | 61%
49 | N#CC(C#N)=CC1=C(N2CCCC2)CCCC1 | 89%
50 | CN1CCN(C2=NC(=O)/C(=C\C=C/c3ccccc3)S2)CC1 | 79%
51 | COc1ccccc1NC(=O)CSc1nc(-c2ccc(C)cc2)nc2c1Cc1c(CO)cnc(C)c1O2 | 49% (active)
52 | Cc1ccc(-n2c(=O)c3ccc(C(=O)NCc4ccco4)cc3n(Cc3ccc(Cl)cc3)c2=O)cc1 | 77%
53 | CCCc1ccc(C2Sc3ccccc3NC3=C2C(=O)c2ccccc23)cc1 (configuration not stated) | 94%
54 | Cc1ccc(C)c(NC(=O)CSc2c3c(nc4ccc(Cl)cc24)CCCC3)c1 | 53%
55 | CC(C)c1ccccc1NC(=O)CSc1nnc(COc2ccccc2Cl)o1 | 99%
56 | O=C(c1ccco1)n1nc(-c2ccccc2)nc1NCc1ccc(Cl)cc1 | 91%
57 | COc1ccc(-c2csc3nc(-c4ccc(F)cc4)oc(=O)c23)cc1 | 61%
58 | CCCCNC(=O)c1cc2n(n1)CCCN(Cc1ccc(C)cc1)C2=O | 32% (active)
59 | COc1ccc2c(c1)c1c(c(=O)n(-c3ccc(OC)c(OC)c3)c(=O)n1Cc1ccc(C)cc1)n2C | 73%
60 | O=C(NCCc1ccccc1)c1ccc(CS(=O)Cc2ccc(Cl)cc2)o1 (configuration not stated) | 74%
61 | CCOC(=O)C1=C(SCC)c2cc3c(n2C1=O)CCCC3 | 83%
62 | COc1cc(C(=O)Nc2sc(C(=O)N3CCOCC3)c(C)c2C#N)cc(OC)c1OC | 84%
63 | CCOc1cccc2sc(N3CCN(C(=O)C(C)(C)C)CC3)nc12 | 77%
64 | COc1ccc(-c2nc3ccccc3s2)cc1NC(=O)c1cccc([N+](=O)[O-])c1C | 38% (active)
65 | COc1cccc(NC(c2nnc(-c3ccccc3)o2)c2ccc(F)cc2Cl)c1 (configuration not stated) | 54%
66 | CCOC(=O)c1noc2ncn(Cc3cccc(C#N)c3)c(=O)c12 | 130%

Row | Structure (SMILES) | survival
67 | CC(=O)c1cccc(NC(=O)c2nc(-c3ccc(C)cc3)n3c2CCCCC3)c1 | 34% (active)
68 | CCCCc1ccc(C(=O)Nc2ccc3nc(N4CCN(CC)CC4)cc(C)c3c2)cc1 | 36% (active)
69 | Cc1ccc2oc3c(c(=O)c2c1)C(c1ccc(OCC(N)=O)cc1)N(Cc1ccc2c(c1)OCO2)C3=O (configuration not stated) | 93%
70 | CCN(c1cc(C)cc(C)c1)S(=O)(=O)c1nnc(NC(=O)c2ccco2)s1 | 52%
71 | CCc1ccc(N(CC)C(=O)Cn2c(=O)oc3ccccc32)cc1 | 70%
72 | CCN(C(=O)CSc1nc2ccccc2n1CC(=O)Nc1cccc(C#N)c1)c1ccccc1 | 122%
73 | COc1ccc(CCNC(=O)CSCc2nc(-c3cccc(C)c3)oc2C)cc1OC | 66%
74 | Cc1cccc(CS(=O)(=O)c2ncc(Cl)c(C(=O)Nc3nc4ccc(F)cc4s3)n2)c1 | -1% (active)
75 | CCOc1ccccc1C(=O)Nc1c(C(=O)Nc2ccc(F)cc2)oc2ccccc12 | 83%
76 | COCCN(Cc1ccco1)C(=O)c1cc2c(Cl)nc3ccc(C)cc3c2s1 | 92%
77 | COc1cccc(N2C(=O)N(CC(=O)NCc3cccc(OC)c3OC)c3ccccc3S2(=O)=O)c1 | 95%
78 | COC(=O)CN1C(=O)CSc2ccc(S(=O)(=O)Nc3c(C)cc(C)cc3C)cc21 | 101%
79 | COc1cccc(OC)c1C(=O)Nc1cccc(-c2cn3ccsc3n2)c1 | 82%
80 | COc1ccc(-c2nsc(NC(=O)c3ccccc3Br)n2)cc1 | 34% (active)
81 | Cc1ccc(CN(Cc2ccco2)C(=O)COc2c(C)cc(C)cc2C)cc1 | 54%
82 | O=C(Cn1c(=O)n(CCCS(=O)(=O)C2CCCCC2)c(=O)c2ccccc21)Nc1ccccc1C(F)(F)F | 91%
83 | Cc1ccc(C)c(NS(=O)(=O)c2ccc3oc(=O)c4ncn(C)c4c3c2)c1 | 82%
84 | COc1ccc(OC)c(CNC(=O)c2ccccc2NC(=O)c2nsc3ccccc23)c1 | 92%
85 | Cc1cccc(N(C)S(=O)(=O)c2ccc3c(c2)NC(=O)CC(=O)N3)c1 | 86%
86 | CCCNC(=O)c1cc2nc(-c3ccc(Br)cc3)cc(C(F)(F)F)n2n1 | 51% (active)
87 | CN(C)c1ccc(/C=C(/NC(=O)c2ccccc2)C(N)=O)cc1 | 86%
